PubChem BioAssay (NCATS)
Inconclusive results are not listed. Unless noted, calls come from the whole dose curve; as a rule, active = well fitted curve in either direction with a large enough effect (not every such curve was filed as active); inconclusive = small, poorly fitted or top-dose-only effect, or another doubt; inactive = flat fitted curve, though single readings scatter.

Tests used:
[1] = AP1 Signaling Pathway (AID 357); conditions: ME-180 AP-1-bla reporter, EGF-induced, beta-lactamase ratio, 5 h; at 17.2 µM (top of the series) unless noted;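 note: ME-180 reporter cells stimulated with EGF at its EC50 level; % is set by controls: 0 for no effect and ±100 for the full control effect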
Procedure, shortened: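 Read-out was the 460nm/530nm emission ratio (excitation 405nm) after CCF4 loading for 2.5 hours at room temperature. Cells carried an AP-1-driven beta-lactamase reporter, were stimulated with EC50 EGF plus compound for 5 hours, and AC50 values came from titrations.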

[2] = NFAT Signaling Pathway (AID 444); conditions: Jurkat NFAT-bla M1, carbachol, beta-lactamase ratio, 5 h; at 17.2 µM (top of the series) unless noted;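 note: carbachol stimulus at about its EC50 of 1 µM final; % is set by controls: 0 for no effect and ±100 for the full control effect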
Procedure, shortened: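 Read-out: CCF4 FRET ratio (460 nm/530 nm) after 1 h RT dye loading, used for %activity and AC50 from titration series. Cells: Jurkat NFAT-β-lactamase/M1 line, treated with compound plus 1 uM carbachol for 5 h, 37 °C.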

[3] = Stat Signaling Pathway (AID 446); conditions: ME-180 SIE beta-lactamase reporter, IL-6 stimulated, 5 h; at 17.2 µM (top of the series) unless noted;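 note: ME-180 cervical cancer cells given 40 pM IL-6 alongside compound; SIE-controlled beta-lactamase reporter measured as 460/530 nm FRET emission ratio; % is set by controls: 0 for no effect and ±100 for the full control effect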
Procedure, shortened: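 ME-180 cells carrying a SIE-driven beta-lactamase reporter are stimulated with 40 pM IL-6 for 5 h at 37C in the presence of compound. The 460/530 nm FRET substrate ratio is read after 2.5 h at RT. Data are normalised to 300 pM IL-6 and to 125 nM JAK inhibitor controls.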

[4] = target: Glucocorticoid receptor (Homo sapiens) (UniProt P04150); test: GR-GFP Redistribution (AID 450;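 active = compounds whose dose series gives a full or clear partial fitted curve of increased nuclear translocation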; note: potency is the fitted concentration of half-maximal effect); conditions: U2OS GR-GFP nuclear translocation, laser cytometry, 2 h; series mostly up to 20.6 µM
Chain of Glucocorticoid receptor (Homo sapiens) (P04150 whole entry, looked up): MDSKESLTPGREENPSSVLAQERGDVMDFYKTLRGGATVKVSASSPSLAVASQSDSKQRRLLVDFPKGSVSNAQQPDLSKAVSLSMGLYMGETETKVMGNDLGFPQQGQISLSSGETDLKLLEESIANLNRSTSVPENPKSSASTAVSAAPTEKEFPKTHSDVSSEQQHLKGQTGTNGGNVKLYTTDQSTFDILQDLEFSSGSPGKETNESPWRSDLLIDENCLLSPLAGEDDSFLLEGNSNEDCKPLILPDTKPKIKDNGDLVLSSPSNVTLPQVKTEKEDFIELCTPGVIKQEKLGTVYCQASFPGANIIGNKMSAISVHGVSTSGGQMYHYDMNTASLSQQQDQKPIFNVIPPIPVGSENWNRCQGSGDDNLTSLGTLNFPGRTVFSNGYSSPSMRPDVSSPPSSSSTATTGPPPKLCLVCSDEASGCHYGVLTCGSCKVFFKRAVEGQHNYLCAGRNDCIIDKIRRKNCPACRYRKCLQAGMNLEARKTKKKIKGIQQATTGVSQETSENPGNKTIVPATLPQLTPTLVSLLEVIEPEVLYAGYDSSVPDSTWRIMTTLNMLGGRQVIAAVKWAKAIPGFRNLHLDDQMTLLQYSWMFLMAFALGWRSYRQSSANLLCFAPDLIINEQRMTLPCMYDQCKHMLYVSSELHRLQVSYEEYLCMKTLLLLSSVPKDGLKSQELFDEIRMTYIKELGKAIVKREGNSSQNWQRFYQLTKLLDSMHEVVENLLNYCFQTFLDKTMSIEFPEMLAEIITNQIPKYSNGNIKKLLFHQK

Cc1c(N2C(=O)SC(CC(=O)O)C2=O)c(=O)n(-c2ccccc2)n1C (stereo not drawn)
inactive: activity change, negative = inhibition [1] -20.4% | activity change, negative = inhibition [2] 10.6% | activity, negative = inhibition [3] 6.13% | Potency [4] > 20.6 µM

CC(C)(C)c1ccc(C(=O)C=[N+]=[N-])cc1
inactive: activity change, negative = inhibition [1] 0.479% | activity change, negative = inhibition [2] 1.56% | activity, negative = inhibition [3] 4.94% | Potency [4] > 20.6 µM

Nc1ccc2[nH]ncc2c1
inactive: activity change, negative = inhibition [1] 5.98% | activity change, negative = inhibition [2] -1.96% | activity, negative = inhibition [3] -0.564% | Potency [4] > 20.6 µM

CC(=O)c1c(N)nc2n(c1=O)CCCCC2
inactive: activity change, negative = inhibition [1] -12.6% | activity change, negative = inhibition [2] -9.74% | activity, negative = inhibition [3] 9.48% | Potency [4] > 20.6 µM

CC(C)OC(=O)c1sc2nc3c(cc2c1N)C(=O)CCC3
inactive: activity change, negative = inhibition [1] -5.75% | activity change, negative = inhibition [2] 7.77% | activity, negative = inhibition [3] -1.01% | Potency [4] > 20.6 µM

CCC(CC)C1C(C#N)=C(N)Oc2n[nH]c(C)c21 (stereo not drawn)
inactive: activity change, negative = inhibition [1] -22.7% | activity change, negative = inhibition [2] -13.2% | activity, negative = inhibition [3] -16.5% | Potency [4] > 20.6 µM

O=C1N[C@@H](Cc2cnc[nH]2)C(=O)N2CCC[C@@H]12
inactive: activity change, negative = inhibition [1] 15.2% | activity change, negative = inhibition [2] -19.2% | activity, negative = inhibition [3] 4.85% | Potency [4] > 20.6 µM

COc1ccc2c(c1OC)C(=O)N1c3ccccc3SC21 (stereo not drawn)
inactive: activity change, negative = inhibition [1] 2.44% | activity change, negative = inhibition [2] 6% | activity, negative = inhibition [3] -2.16% | Potency [4] > 20.6 µM

COc1ccc2c(c1)nc(N)n2Cc1ccccc1
inactive: activity change, negative = inhibition [1] -1.6% | activity change, negative = inhibition [2] -9.42% | activity, negative = inhibition [3] -3.55% | Potency [4] > 20.6 µM

Cc1ccc2[nH]c3c(NCCN4CCOCC4)ncnc3c2c1
inactive: activity change, negative = inhibition [1] -6.77% | activity change, negative = inhibition [2] 7.47% | activity, negative = inhibition [3] 0.396% | Potency [4] > 20.6 µM

c1ccc(OCc2nn3c(-c4ccccn4)nnc3s2)cc1
inactive: activity change, negative = inhibition [1] -1.82% | activity change, negative = inhibition [2] -2.83% | activity, negative = inhibition [3] 0.158% | Potency [4] > 20.6 µM

O=C(NCCOCCOCCNC(=O)c1cccnc1)c1cccnc1
inactive: activity change, negative = inhibition [1] -1.69% | activity change, negative = inhibition [2] -1.99% | activity, negative = inhibition [3] 3.22% | Potency [4] > 20.6 µM

COc1ccc2c(c1)n([O-])c1c([n+]2=O)CCC1
inactive: activity change, negative = inhibition [1] 13.4% | activity change, negative = inhibition [2] -5.03% | activity, negative = inhibition [3] 7.82% | Potency [4] > 20.6 µM

CCCCC(CCC(=O)Nc1ccc(C(=O)OCC)cc1)C(=O)O (stereo not drawn)
inactive: activity change, negative = inhibition [1] -10.4% | activity change, negative = inhibition [2] 8.16% | activity, negative = inhibition [3] 3.27% | Potency [4] > 20.6 µM

CCOC(=O)C1CCN(c2ncnc3c2cnn3-c2ccc(Cl)cc2)CC1
inactive: activity change, negative = inhibition [1] 0.357% | activity change, negative = inhibition [2] -16.1% | activity, negative = inhibition [3] 4.03% | Potency [4] > 20.6 µM

CCOc1cc(CN2CCOCC2)cc(C(C)=O)c1
inactive: activity change, negative = inhibition [1] 14.3% | activity change, negative = inhibition [2] -4.27% | activity, negative = inhibition [3] 1.95% | Potency [4] > 20.6 µM

COc1ccccc1N1CCN(C2CCN(C(=O)c3cccs3)CC2)CC1
inactive: activity change, negative = inhibition [1] 4.38% | activity change, negative = inhibition [2] -21.8% | activity, negative = inhibition [3] 19.6% | Potency [4] > 20.6 µM

O=C(O)C1CC(=O)N(Cc2cccs2)C1 (stereo not drawn)
inactive: activity change, negative = inhibition [1] -0.708% | activity change, negative = inhibition [2] -5.3% | activity, negative = inhibition [3] 7.75% | Potency [4] > 20.6 µM

Cc1nc2n[nH]c(N)c2c2c1COC(C)(C)C2
inactive: activity change, negative = inhibition [1] 3.75% | activity change, negative = inhibition [2] -4.48% | activity, negative = inhibition [3] 3.57% | Potency [4] > 20.6 µM

CCCCCCOc1ccc(N2C(=O)CC(N3CCN(C(=O)c4ccco4)CC3)C2=O)cc1 (stereo not drawn)
inactive: activity change, negative = inhibition [1] -1.51% | activity change, negative = inhibition [2] 13.8% | activity, negative = inhibition [3] -13.2% | Potency [4] > 20.6 µM

Cn1c(CSc2ncn[nH]2)nc2ccccc21
inactive: activity change, negative = inhibition [1] -5.65% | activity change, negative = inhibition [2] 3.91% | activity, negative = inhibition [3] 20.6% | Potency [4] > 20.6 µM

O=c1c(F)cn(C2CCCO2)c(=O)n1Cc1ccccc1Cl (stereo not drawn)
inactive: activity change, negative = inhibition [1] 0.0939% | activity change, negative = inhibition [2] -19.1% | activity, negative = inhibition [3] 11.6% | Potency [4] > 20.6 µM

CCOc1ccc(-c2nc(C#N)c(NCC(C)C)o2)cc1
inactive: activity change, negative = inhibition [1] -22.8% | activity change, negative = inhibition [2] -3.57% | activity, negative = inhibition [3] -7.96% | Potency [4] > 20.6 µM

O=c1c2c3c(sc2nc2n1CCCS2)CCCC3
inactive: activity change, negative = inhibition [1] -22.8% | activity change, negative = inhibition [2] -17.4% | activity, negative = inhibition [3] 1.96% | Potency [4] > 20.6 µM

CCOC(=O)CSc1nc(N(C)C)nc(N(C)C#N)n1
inactive: activity change, negative = inhibition [1] 4.52% | activity change, negative = inhibition [2] -3.44% | activity, negative = inhibition [3] -0.469% | Potency [4] > 20.6 µM

CN1CCN(Cc2c(O)ccc3c(-c4ccccc4)cc(=O)oc23)CC1
inactive: activity change, negative = inhibition [1] -11.8% | activity change, negative = inhibition [2] -9.28% | activity, negative = inhibition [3] -7.33% | Potency [4] > 20.6 µM

Cn1c(=O)[nH]c(=O)c2c1nc(Br)n2CCSc1nnnn1-c1ccccc1
inactive: activity change, negative = inhibition [1] -14.1% | activity change, negative = inhibition [2] 1.39% | activity, negative = inhibition [3] -8.23% | Potency [4] > 20.6 µM
